# Measurements as given in the supplement of paper PMC10646978.
# ± gives the standard deviation.
# Columns and labels:
# Conditions in all cases: modulator concentration 10 µM
# [1] = system: RAW-Dual (murine macrophage reporter line); assay: NF-kB reporter (SEAP) activity fold change vs agonist alone; higher = enhanced NF-kB activity
# Procedure, shortened: (§1)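 Overnight stimulation with a PRR agonist followed pre-incubation for 1 hour at 37 °C with compound at 10 μM final. This was done in RAW-Dual murine macrophage reporter cells seeded at 50 000 per well in 384-well plates. NF-κB (SEAP, QUANTI-Blue absorbance at 620 nm) and IRF (Lucia luciferase, QUANTI-Luc luminescence) were read from the supernatant. Each reporter's fold change relative to the mean agonist-only control on the same plate was averaged over replicate plates.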
# [2] = system: RAW-Dual (murine macrophage reporter line); assay: IRF reporter (Lucia luciferase) activity fold change vs agonist alone; higher = enhanced IRF activity
# Procedure, shortened: as §1
# [3] = system: RAW-Dual (murine macrophage reporter line); assay: viability score (confluency relative to resting cells, overnight) (fraction); higher = more viable, active = viable (0.7 or more)
# Procedure, shortened: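 Overnight exposure to 10 μM final compound was carried out on RAW-Dual macrophages in 384-well plates. IncuCyte software generated two confluency masks over all wells imaged with IncuCyte. The viability score gives confluency in relation to resting cells. A compound met the cutoff if each mask exceeded 70% of resting cells.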
# [4] = agonist: CpG ODN 1826 0.5 ug/mL
Structure (SMILES),"NF-kB reporter [1, 4]",NF-kB reporter ([1]; agonist: LPS 0.1 ug/mL),NF-kB reporter ([1]; agonist: MPLA […]),IRF reporter ([2]; agonist: 3'3'-cGAMP 10 ug/mL),IRF reporter ([2]; agonist: LPS 0.1 ug/mL),IRF reporter ([2]; agonist: MPLA […]),viability score [3]
Cc1cc(CNC(=O)CCc2ccc(C(F)(F)F)cc2)c(C)o1,1.09 ± 0.061,1.01 ± 0.089,0.877 ± 0.038,1.2 ± 0.069,1.14 ± 0.068,1.25 ± 0.33,0.957 (active)
CNC(=O)[C@@H](NC(=O)[C@H](CC(C)C)[C@H](O)C(=O)NO)C(C)(C)C,1.29 ± 0.097,1.15 ± 0.13,0.996 ± 0.021,0.868 ± 0.048,0.983 ± 0.11,1 ± 0.13,1.01 (active)
O=C(O)CCC(=O)Nc1ccc(Br)cc1C(=O)c1ccc(Cl)cc1,0.993 ± 0.08,1.05 ± 0.058,0.951 ± 0.066,0.986 ± 0.031,1.31 ± 0.19,1.08 ± 0.18,1.01 (active)
O=C(CCCN1C(=O)c2cccc3cccc(c23)C1=O)NCCO,1.04 ± 0.061,0.976 ± 0.078,0.963 ± 0.025,1 ± 0.072,1.12 ± 0.052,1.05 ± 0.1,0.995 (active)
CCOC(=O)C1=C(C)NC(C)=C(C(=O)OCC)C1c1ccco1,1.03 ± 0.09,1.01 ± 0.066,1.14 ± 0.087,0.82 ± 0.16,0.999 ± 0.12,0.888 ± 0.28,0.996 (active)
COc1ccc(Br)cc1C(=O)Nc1cc(C(F)(F)F)cc(C(F)(F)F)c1,1.2 ± 0.11,0.99 ± 0.096,1.01 ± 0.044,0.982 ± 0.036,0.991 ± 0.07,1.05 ± 0.14,0.999 (active)
CN(C)CC/C=C1\c2ccccc2COc2ccccc21.Cl,0.888 ± 0.038,1.06 ± 0.15,1.36 ± 0.096,0.434 ± 0.02,0.73 ± 0.14,0.876 ± 0.3,1.01 (active)
Cc1occc1C(=O)Nc1ccc([N+](=O)[O-])cc1Cl,0.88 ± 0.079,0.851 ± 0.066,0.898 ± 0.026,1.02 ± 0.088,0.931 ± 0.12,0.874 ± 0.2,0.995 (active)
CCOC(=O)C1=C(C)NC(C)=C(C(=O)OC)C1c1ccc([N+](=O)[O-])cc1 (stereo unspecified),0.97 ± 0.24,1.01 ± 0.12,1.13 ± 0.23,1.16 ± 0.049,1.01 ± 0.21,1.09 ± 0.21,0.985 (active)
NCC(O)CNCCc1ccccc1 (stereo unspecified),0.782 ± 0.067,1.02 ± 0.13,1.22 ± 0.069,0.575 ± 0.021,1.12 ± 0.12,1.02 ± 0.093,1 (active)
Brc1ccc(C(Cc2ccccc2)Nc2ccccn2)cc1 (stereo unspecified),0.255 ± 0.014,1.07 ± 0.071,0.929 ± 0.084,1.27 ± 0.042,1.75 ± 0.12,1.28 ± 0.12,0.959 (active)
Fc1ccc(Nc2nc(NN=Cc3ccccc3Cl)nc(N3CCCCC3)n2)cc1,1.02 ± 0.17,1.26 ± 0.13,1.4 ± 0.31,0.992 ± 0.071,1.1 ± 0.19,1.48 ± 0.24,0.961 (active)
COc1ccc(S(=O)(=O)N(CC(=O)Nc2ccccc2F)c2ccc(C)cc2)cc1OC,0.984 ± 0.087,0.987 ± 0.057,0.933 ± 0.059,0.979 ± 0.024,1.54 ± 0.12,1.16 ± 0.26,1.01 (active)
